# Most compounds without a hit are left out; they make up all but 10% or so of the library.
# MCF10A rerep = induces DNA re-replication in MCF 10a normal breast cells; MCF 10A DNA re-replication, Hoechst nuclear intensity, 48 h; Potency, µM (top dose mostly 46.1 µM), for the others: at the top dose activity, positive = re-replication, actives largely listed as activators; AID 624296; actives 2.9% (n = 350,000); note: % of control where 0% means no effect; nearly all actives have a fitted effect of over 50% in size
# RORg inh = inhibitors of mouse ROR gamma transcriptional activity. Drosophila S2 Gal4-RORgamma UAS-luciferase reporter, 20 h. AID 2551. Potency, µM (titrated, usually from 53.6 µM), inactives show top-dose activity change, negative = inhibition, most hits filed as inhibitors. actives 5.4% (n = 310,000). P51450; note: % is set by controls: 0 for no effect and ±100 for the full control effect; nearly all actives have a fitted effect of over 60% in size
# Target sequence (P51450 whole entry, looked up, the tested form may be a part): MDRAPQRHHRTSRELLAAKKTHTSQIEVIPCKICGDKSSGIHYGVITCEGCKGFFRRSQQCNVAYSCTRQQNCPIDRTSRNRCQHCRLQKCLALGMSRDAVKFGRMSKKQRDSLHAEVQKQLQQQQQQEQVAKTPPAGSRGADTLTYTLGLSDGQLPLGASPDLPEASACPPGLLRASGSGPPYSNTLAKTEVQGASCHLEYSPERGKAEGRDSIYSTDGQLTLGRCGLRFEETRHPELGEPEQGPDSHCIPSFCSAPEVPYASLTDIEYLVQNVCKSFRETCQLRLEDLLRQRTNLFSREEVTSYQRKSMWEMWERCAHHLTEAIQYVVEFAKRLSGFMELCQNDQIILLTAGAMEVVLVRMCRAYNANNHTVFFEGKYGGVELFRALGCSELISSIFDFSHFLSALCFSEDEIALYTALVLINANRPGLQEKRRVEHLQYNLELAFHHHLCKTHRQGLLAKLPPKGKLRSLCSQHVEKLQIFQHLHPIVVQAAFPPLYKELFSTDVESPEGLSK
#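 In this cell-based reporter format, copper sulfate (700 uM final) drives Gal4–ROR gamma fusion expression from a metallothionein promoter in Drosophila Schneider cells; compounds preincubated 1 hr, reporter read after 20 hr at ambient temperature.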
# SW480 rereplic = inducers of DNA re-replication in SW480 colon cancer cells; SW480 DNA re-replication, Hoechst DNA content imaging, 48 h; Potency, µM (series often up to 46.1 µM), inactives show at the top dose re-replication activation, most hits filed as activators; actives 1.8% (n = 340,000); note: % of control where 0% means no effect; nearly all actives have a fitted effect of over 55% in size
#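 Quantitative HTS format with DMSO vehicle controls; 48 hr drug incubation at 37 C, then 40 min Hoechst staining and scanning imager measurement at 405 nm excitation.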
# KB-V1 MDR tox = KB-V1 MDR subline cytotoxicity; actives 3.4% (n = 400,000); Potency, µM (titrated, usually from 46.1 µM), actives largely listed as cytotoxic; KB-V1 MDR cells viability, CellTiter-Glo, 72 h; note: % is set by controls: 0 for no effect and ±100 for the full control effect; nearly all actives have a fitted effect of over 60% in size
#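 Compound-treated KB-V1 multidrug-resistant cells, 72 h, 37 degrees C; viability by CellTiter-Glo. Fitted qHTS curves give the values.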
# Gal4-VP16 FLuc = counter-screen for ROR gamma inhibitors: Gal4-VP16 reporter. Potency, µM (top dose mostly 53.6 µM), for the others: at the highest dose activity, negative = inhibition, hits mostly inhibitors. AID 2546. actives 3.5% (n = 310,000). Drosophila S2 Gal4-VP16 UAS-luciferase, luminescence, 20 h;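 note: Gal4-VP16 expression switched on by copper sulfate through the metallothionein promoter; % is set by controls: 0 for no effect and ±100 for the full control effect; nearly all actives have a fitted effect of over 50% in size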
# KB-3-1 cytotox = kills parental KB-3-1 adenocarcinoma cells; KB-3-1 viability, CellTiter-Glo ATP luminescence, 72 h; Potency, µM (top dose mostly 46.1 µM), most hits filed as cytotoxic; actives 1.4% (n = 400,000); note: % is set by controls: 0 for no effect and ±100 for the full control effect; nearly all actives have a fitted effect of over 60% in size
#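 Luminescent ATP read-out (CellTiter-Glo) measures survival of drug-naive KB-3-1 cells after 72 h compound exposure at 37 °C. Titration series was screened from lowest to highest concentration, with DMSO vehicle plates as background controls.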
# * = called active by the depositor; i = inactive; ? = inconclusive; · = not tested or not shown; [ ] = dose if it differs, or a comment. Calls come from the whole dose curve; as a rule, active = well fitted curve in the direction sought with a large enough effect; inconclusive = small, poorly fitted or top-dose-only effect, or another doubt; inactive = no such curve, though single readings can be large; an effect the other way counts as inactive or inconclusive. Potency is the fitted concentration of half-maximal effect.
SMILES,MCF10A rerep,RORg inh,SW480 rereplic,KB-V1 MDR tox,Gal4-VP16 FLuc,KB-3-1 cytotox
O=C(/C=C(\O)c1ccccc1)C(=O)NNC(=O)c1ccccc1,-3%,?,-2%,i,?,i
Cc1nn(C(=O)c2ccc(Cl)cc2)c(C)c1Sc1ccc(Cl)cc1,·,·,·,?,·,i
O=C(Nc1cnn(Cc2ccc(Cl)cc2Cl)c1)c1noc2c1CCCC2,16%,?,19%,10µM*,-8%,i
O=[N+]([O-])c1ccc(Nc2cccc(F)c2)nc1,0.73µM*,0%,-2%,i,-3%,i
CC(C)(C)c1nnc2sc(SCC(=O)c3ccccc3)nn2c1=O,?,2%[0.365 µM],2%,i,·,i
Cc1onc(-c2c(F)cccc2Cl)c1C(=O)Nc1nccs1,-1%,13µM*,-8%,i,?,i
COc1ccc(CNC(=O)c2cc(-c3cccs3)nc3ccccc23)c(OC)c1,·,·,·,i,·,i
N#CC1=C(N)NC(SCc2ccc(Cl)cc2)=C(C#N)C12CCCCC2,?,?,7%,i,-18%,?
CC(C)=CCN1CCN(CC#Cc2ccccc2)CC1CCO (centres undefined),-1%,17%,-16%,i,-1%,i
CCOC(=O)c1cc(-c2ccc(F)cc2)n(CCC(=O)NCc2ccc(C)cc2)c1C,·,·,·,i,·,i
CC(=O)Nc1ccc(Nc2cc(-c3ccccc3)nc3ncnn23)cc1,7%,-15%,-15%,i,2%,i
CC1CCN(c2ccccc2NC(=O)c2ccc(N3CCOCC3)c([N+](=O)[O-])c2)CC1,16µM*,-16%,-6%,i,1%,i
O=C(Nc1cccc(Cl)c1)c1cccc(Oc2ccc([N+](=O)[O-])cc2Cl)c1,?,?,4.1µM*,?,-11%,i
Cc1cccc2sc(N(CCCN(C)C)C(=O)c3ccc(S(=O)(=O)N4CCc5ccccc5C4)cc3)nc12,?,?,?,i,11µM*,?
Cc1ccc(-n2c(Cc3ccccc3)n[nH]c2=S)c(C)c1,17%,1.6µM*,1%,i,?,i
COc1cccc(Cn2c(NCc3ccco3)nc3c2c(=O)n(C)c(=O)n3C)c1,13%,-38%,-16%,?,2.8µM*,?
Cc1nn(C)c(C)c1S(=O)(=O)N(CC(=O)NCCc1ccc(Cl)cc1)c1ccc(C(C)C)cc1,·,·,·,i,·,i
c1c2c(cc3sc(N4CCOCC4)nc13)OCO2,25%,?,-8%,i,?,i
O=C(c1ccccc1)c1ccccc1C(=O)c1ccccc1,18%,12%,?,i,4%,i
N#CC1=C(N)SC(N)=C(C#N)C1C1CC=CCC1 (centres undefined),-9%,16µM*,?,i,?,i
COc1ccc(C(=O)Nc2cccc(OC(=O)c3ccc(C)c(C)c3)c2)cc1,1%,-12%,0%,i,-22%,i
Cc1cc2nc(-c3ccc(SCC(=O)Nc4ccc(S(=O)(=O)NC5CC5)cc4)nc3)[nH]c2cc1C,21µM*,?,?,i,?,i
CC(Cl)C(=O)Nc1cc(C(F)(F)F)ccc1N1CCOCC1 (centres undefined),-2%,10%,-1%,i,4%,i
COc1cccc(OCCc2c(C)n[nH]c2C)c1,1%,?,-7%,21µM*,?,?
Cc1ccc(S(=O)(=O)N2CCN(S(=O)(=O)N3CCC(C)CC3)CC2)cc1C,18µM*,-16%,2%,i,-4%,i
SMILES,MCF10A rerep,RORg inh,SW480 rereplic,KB-V1 MDR tox,Gal4-VP16 FLuc,KB-3-1 cytotox
COc1ccc(N/C(C)=C/C(=O)c2ccccc2)cc1,12%,10%,-11%,?,?,i
O=C(Nc1nccs1)c1cc(-c2ccccc2)nn1-c1ccccc1,15%,?,?,i,?,i
O=C(Nc1ccc(N2CCOCC2)c(Cl)c1)c1cc2ccccc2o1,13µM*,27%,3%[9.22 µM],?,8%,?
Cc1cccc(NC(=S)NC(=O)C(c2ccccc2)c2ccccc2)n1,?,·,4%,i,·,i
Cc1ccc(-n2c(=O)c3c(c4cc(C)ccc4n3C)n(CC(=O)Nc3c(C)cccc3C)c2=O)cc1,·,·,·,i,·,i
Clc1ccccc1C=NNc1ccccn1,-4%,·,0%,i,·,i
O=C1NC(=O)/C(=C/c2ccc(-c3cc(C(=O)O)ccc3Cl)o2)S1,?,28%,-2%,i,-10%,i
COc1cc(C2CC(=O)Nc3cc4c(cc32)OCO4)cc(OC)c1O (centres undefined),·,·,·,i,·,?
CC1=CC(C)(C)NC(=S)N1c1ccccc1C,-37%,2.2µM*,3%,i,0%[10 µM],i
COc1ccc(C(=O)c2ccc(Br)cc2)c(OC)c1OC,7%,·,?,i,·,i
COc1ccccc1CNC(=O)C(=O)NCC(c1cccs1)S(=O)(=O)c1ccc(F)cc1 (centres undefined),·,·,·,?,·,i
Oc1ccccc1N1CCN(C(=S)NCCc2ccccc2)CC1,?,?,8%,15µM*,21%,?
COc1ccc(C(=O)/C=C/c2ccc(OC)c(Cn3nnc4ccccc43)c2)cc1,16µM*,37%,·,?,-16%,i
CC(C)C(=O)N1c2ncnn2C2(CCCCC2)[C@@H]2CCCC[C@@H]21,·,·,·,i,·,i
O=c1cc(-c2ccccc2)nc(Cc2c(Cl)cccc2Cl)[nH]1,3%,-3%,-9%,i,-4%,i
O=C(Cn1cnc2c(oc3ccccc32)c1=O)Nc1ccc(F)cc1F,·,·,·,i,·,i
Cc1ccc2cccc(NC(=S)NC(=O)c3c(Br)cnn3C)c2n1,?,4µM*,0%,i,?,i
COC(=O)[C@@]1(Cc2ccccc2)[C@@H]2C(=CC(=O)[C@H]2CC(=O)C(=O)N(C)C)CN1C(=O)c1ccccc1,26µM*,?,?,i,?,21µM*
CCCN1Cc2cccc(C(=O)Nc3ccc(OC)cc3OC)c2C1=O,·,·,·,i,·,i
Cc1ccc(-n2nc3c4c(cccc4c2=O)-c2ccccc2-3)cc1,?,-35%,1%,8.2µM*,-21%,?
CC(C)Nc1ncnc2c1cnn2-c1ccc(Cl)cc1,-9%,?,-1%,?,?,7.3µM*
CCOC(=O)c1cnc(-n2nc(C)cc2C)nc1Oc1ccccc1F,-5%,5µM*,-8%,i,?,i
O=C(N/N=C/c1cccs1)c1n[nH]c2c1CCC2,8.2µM*,?,12µM*,?,?,5.8µM*
